Growth inhibition data for 21 compounds are collected here from PubChem BioAssay (NCI).

Assay [1] in a line: NCI Yeast Anticancer Drug Screen. Data for the rad50 strain (AID 155).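 Further: 0% = growth of vehicle-only cultures of the same strain.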 Conditions: S. cerevisiae rad50 strain growth inhibition; at 50.0 µM; active compounds read high. The essentials: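 Genetically altered yeast (DNA repair pathway); compound treatment; growth inhibition vs vehicle ctrl.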
Assay [2] in a line: NCI Yeast Anticancer Drug Screen. Data for the mec2-1 strain (AID 157). Conditions: S. cerevisiae mec2-1 strain, at 50.0 µM, active compounds read high. A digest of the protocol: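 Vehicle-treated cultures served as reference for growth inhibition of compound-exposed mec2-1 yeast.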
Assay [3] in a line: NCI Yeast Anticancer Drug Screen. Data for the sgs1 mgt1 strain (AID 161).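 Further: 0% = growth of cultures given vehicle only.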 Conditions: S. cerevisiae sgs1 mgt1 strain, at 50.0 µM, active compounds read high. The essentials: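 Genetically altered yeast, compound exposure, growth inhibition relative to vehicle.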
A short description of assay [4]: NCI Yeast Anticancer Drug Screen. Data for the cln2 rad14 strain (AID 165).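 Further: 0% = growth equal to vehicle treated cultures.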 Conditions: S. cerevisiae cln2 rad14 strain, at 50.0 µM, active compounds read high. A digest of the protocol:
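Each compound was tested on cln2 rad14 yeast. Inhibition of growth was calculated against vehicle-exposed controls.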

A short description of assay [5]: NCI Yeast Anticancer Drug Screen. Data for the bub3 strain (AID 167). Conditions: S. cerevisiae bub3 mutant strain, at 50.0 µM, active compounds read high. A digest of the protocol: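 Yeast carrying a defined mutation is treated with each compound, and growth is compared with that of vehicle-exposed cells to give inhibition.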
Assay [6] can be described thus: NCI Yeast Anticancer Drug Screen. Data for the mlh1 rad18 strain (AID 175). Conditions: S. cerevisiae mlh1 rad18 strain growth inhibition; at 50.0 µM; active compounds read high. A digest of the protocol:
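Vehicle-treated cultures served as the reference for growth inhibition in a yeast strain carrying DNA damage repair alterations exposed to each compound.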

Structures are written as SMILES. The panel holds about 79,000 compounds, 15% with a hit somewhere; the sample as a whole holds those more often. Unmarked numbers belong to inactive results. Active and inactive are the calls of the source. No stated cut-off is given here; in the data, active means growth inhibition above about 70%; inactive means the rest.

As for `C(=C/c1ccc(/C=C/C=C\c2ccccc2)cc1)/C=C/c1ccccc1`, the growth inhibition is -4.1% in assay [1]; -2.25% in assay [2]; 13.8% in assay [3]; -50.6% in assay [4]; -2.1% in assay [5]; -12.2% in assay [6].

Consider `CC(=O)NC1c2ccccc2-c2ccccc21`, for which the growth inhibition was -5.1% in assay [1]; 34.2% in assay [2]; -1.15% in assay [3]; 42% in assay [4]; 17.3% in assay [5]; 3.8% in assay [6].

On to `C[N+](C)(C)c1ccc(C(N)C(=O)O)cc1` (stereo unspecified), for which the growth inhibition is -7.7% in assay [1]; -18.3% in assay [2]; -17.1% in assay [3]; -30.1% in assay [4]; -41.7% in assay [5]; 2.8% in assay [6].

With `C[Si](C)(C)C#CC(O)CS(=O)c1ccccc1` (stereo unspecified), the growth inhibition in assay [1] is -19.5%; in assay [2] it was -19.4%; in assay [3], -13.3%; in assay [4], -3.7%; in assay [5], -6.45%; in assay [6], -17.1%.

In the case of `CN(C)CCSC(CO)c1ccccc1` (stereo unspecified), the growth inhibition in assay [1] is -12.7%; in assay [2] it was -13.4%; in assay [3] it was 2.85%; in assay [4] it was 9.2%; in assay [5] it was -1.15%; in assay [6], -6.5%.

As to `O=C(c1no[n+]([O-])c1C(=O)c1csc2ccccc12)c1csc2ccccc12`, the growth inhibition in assay [1] is -9.7%; in assay [2] it was -2.2%; in assay [3] it was -31.9%; in assay [4], -39.9%; in assay [5] it was -10.3%; in assay [6], -0.25%.

Take `C/C(=N/NC(=O)c1ccncc1)C(F)(F)F`: the growth inhibition in assay [1] is -29.8%; in assay [2], 5.75%; in assay [3] it was -25.9%; in assay [4], -6.85%; in assay [5] it was 14%; in assay [6], 7.85%.

Consider `O=CC(Cc1ccccc1)C(=O)CCc1ccccc1.[Cu+2]` (stereo unspecified), for which the growth inhibition is 40.1% in assay [1]; 13.9% in assay [2]; 4.95% in assay [3]; -48.6% in assay [4]; 0.4% in assay [5]; 2.55% in assay [6].

For the compound `CCN1CCCCC(=N\O)/C(=N/O)CCCC1`, the growth inhibition was -12.8% in assay [1]; -12.2% in assay [2]; -20.1% in assay [3]; -4.2% in assay [4]; -51.6% in assay [5]; -11.8% in assay [6].

For `Nc1cc(C(=O)O)c2ccccc2c1`, the growth inhibition was 4.5% in assay [1]; -6.95% in assay [2]; -5.7% in assay [3]; -16.8% in assay [4]; 3.45% in assay [5]; 5.15% in assay [6].

With `COC(=O)C[C@H]1CCC2(OCCO2)[C@]1(C)C(=O)OC`, the growth inhibition in assay [1] was -10.7%; in assay [2], -11.6%; in assay [3] it was -11.2%; in assay [4] it was -23.4%; in assay [5] it was -6.9%; in assay [6], -27.1%.

For the compound `CN(C)c1nc(N(C)C)n2c(-c3ccccc3[N+](=O)[O-])nnc2n1`, the growth inhibition in assay [1] is 48.3%; in assay [2], 18.4%; in assay [3], 22%; in assay [4], 23.4%; in assay [5] it was 13.3%; in assay [6] it was 33.4%.

For `CNC1C(CO)OC(OC)C1O` (stereo unspecified), the growth inhibition in assay [1] is 10.8%; in assay [2], 12%; in assay [3], 7.1%; in assay [4], 8%; in assay [5], 1.2%; in assay [6], -2.85%.

For `Cc1c2oc3c(C)ccc(C(=O)NCCN4CCOCC4)c3nc-2c(C(=O)NCCN2CCOCC2)c(N)c1=O`, the growth inhibition is -8.1% in assay [1]; 29.6% in assay [2]; 37.5% in assay [3]; -26.5% in assay [4]; 38.9% in assay [5]; 15.8% in assay [6].

With `N#C/C(=C\c1c[nH]c2ccccc12)c1ccc([N+](=O)[O-])cc1`, the growth inhibition in assay [1] was -13.9%; in assay [2], -10%; in assay [3] it was 5.45%; in assay [4], 3.45%; in assay [5], -5.2%; in assay [6], -4.1%.

Turning to `O=C(O)c1ccccc1N=N/C(=N\Nc1ccccc1C(=O)O)c1ccnc2ccccc12`, the growth inhibition in assay [1] is 37.5%; in assay [2] it was 10%; in assay [3], 29.3%; in assay [4], 11.2%; in assay [5] it was 2.8%; in assay [6] it was 26.9%.

For `COc1ccccc1NC(=O)/C(=C/C1CC(=O)NC1=S)C(C)=O` (stereo unspecified), the growth inhibition in assay [1] was -18.6%; in assay [2] it was -9.4%; in assay [3], -18.6%; in assay [4], 15.5%; in assay [5] it was 12%; in assay [6], -7.4%.

Regarding `O=C(OCc1ccccc1CN1CCOCC1)c1ccc(Cl)cc1`, the growth inhibition is 42.1% in assay [1]; 68.5% in assay [2]; 75.7% (active) in assay [3]; 84% (active) in assay [4]; 87% (active) in assay [5]; 74.8% (active) in assay [6].

Consider `CCOC(=O)C(/C=C/c1cc(C)c(C)c(C)c1)(NC=O)C(=O)OCC`, for which the growth inhibition in assay [1] was -3.25%; in assay [2], 2.55%; in assay [3], 9.6%; in assay [4], 5.75%; in assay [5], 12.1%; in assay [6], -1.3%.

With `C=C1OC(=O)C(N)=C1C(C)=O`, the growth inhibition is -2.65% in assay [1]; 23.7% in assay [2]; 9.05% in assay [3]; -5.2% in assay [4]; 3.9% in assay [5]; 12.4% in assay [6].

With `CC(C)(C)OC(=O)N1CCc2c([nH]oc2=O)C1`, the growth inhibition in assay [1] was -1.25%; in assay [2] it was -8.55%; in assay [3] it was -3.5%; in assay [4], -17.6%; in assay [5], 10.6%; in assay [6] it was -3.8%.
